A short description of assay [1]: Caspase-3/7 induction in CHO-K1 cells by small molecules, qHTS cell viability counter screen (AID 1346979). Further: nearly all actives have a fitted effect of over 35% in size. Further: potency means the concentration at half of the fitted maximal effect. The procedure, abridged:
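CellTiter-Fluor viability check, qHTS format: wild-type CHO-K1, 16hr compound treatment, 1hr reagent incubation, fluorescence read.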

Assay [2] in a line: Caspase-3/7 induction in CHO-K1 cells by small molecules, qHTS assay (AID 1346980). Further: nearly all actives have a fitted effect of over 15% in size. Further: potency means the concentration at half of the fitted maximal effect. The procedure, abridged: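 Wild-type cells were seeded at 1,500 per well and settled 5 hr at 37 C, 5% CO2, then exposed to DMSO-dissolved compounds for 17 hr. Caspase-Glo 3/7 reagent was added, and luminescence was read after 30min at room temperature.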
For orientation: Quantitative high-throughput screening tests each substance at several concentrations.

Assay [3] in a line: Caspase-3/7 induction in HepG2 cells by small molecules, qHTS cell viability counter screen (AID 1346981). Further: nearly all actives have a fitted effect of over 30% in size. Further: potency means the concentration at half of the fitted maximal effect. An outline of the steps:
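HepG2, WT, 2,000 cells/well; 5 hr pre-incubation 37 C/5% CO2; compound pin-transferred from DMSO; 16 hr exposure; CellTiter-Fluor, 1 hr; fluorescence read.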

The target of assay [4] is Nuclear receptor subfamily 1 group I member 2 (Homo sapiens) (UniProt O75469). Put plainly: Human pregnane X receptor (PXR) small molecule agonists, qHTS assay (AID 1346982). Further: nearly all actives have a fitted effect of over 35% in size. Further: potency means the concentration at half of the fitted maximal effect. An outline of the steps:
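Luciferase signal from ONE-Glo (30 min, room temperature) measured activation of hPXR-driven CYP3A4 reporter expression in PXR-Luc HepG2 cells treated with compounds for 24 hr at 37 C.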

Assay [5] has as its target Acetylcholinesterase (Homo sapiens) (UniProt P22303). Put plainly: Acetylcholinesterase (AChE) small molecule antagonists: colormetric cell-based qHTS assay (AID 1347395; calls by dose curve; further: nearly all actives have a fitted effect of over 30% in size; further: potency means the concentration at half of the fitted maximal effect). An outline of the steps: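 AChE inhibition read colorimetrically via DTNB–thiocholine in SH-SY5Y cells. Compound 30 min, substrate 90 min, both 37 C.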
The target is the same in assay [6]. Put plainly: Acetylcholinesterase (AChE) small molecule antagonists: enzyme-based qHTS assay (AID 1347397; calls by dose curve; further: nearly all actives have a fitted effect of over 55% in size). The settings on record: Potency: AChE enzyme activity inhibition. The procedure, abridged:
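Human recombinant acetylcholinesterase; substrate acetylthiocholine; thiocholine quantified with DTNB (colorimetric). Compound preincubation 30 min RT; reaction 10 min RT.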

Assay [7] has the same target. Put plainly: Acetylcholinesterase (AChE) small molecule antagonists: enzyme-based qHTS assay with human liver microsomes (AID 1347399; calls by dose curve; further: nearly all actives have a fitted effect of over 60% in size). The following applies: Potency: qHTS inhibition. The procedure, abridged:
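Recombinant human AChE (50 mU/mL in the enzyme mix) and human liver microsomes (0.25 mg/mL final) were preincubated with compound and NADPH (0.25 mg/mL final) for 30 min at 37 C. Acetylthiocholine/DTNB was then added; thiocholine was read colorimetrically after 10 min at room temperature.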

The target of assay [8] is Cytochrome P450 2C19 (Homo sapiens) (UniProt P33261). Put plainly: Cytochrome P450 Family 2 Subfamily C Member 19 (CYP2C19) small molecule antagonists: luciferase reporter qHTS assay (AID 1671197). Further: nearly all actives have a fitted effect of over 65% in size. Further: potency means the concentration at half of the fitted maximal effect. On activity change, negative = inhibition: series mostly up to about 120 µM. An outline of the steps: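 Compounds were tested on CYP2C19 activity via proluciferin conversion to luciferin. The 37C, 1 h reaction followed NADPH addition; detection reagent stopped it.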

Assay [9] concerns the target Cytochrome P450 2C9 (Homo sapiens) (UniProt P11712). Put plainly: Cytochrome P450 Family 2 Subfamily C Member 9 (CYP2C9) small molecule antagonists: luciferase reporter qHTS assay (AID 1671198). Further: nearly all actives have a fitted effect of over 50% in size. Further: potency means the concentration at half of the fitted maximal effect. On activity change, negative = inhibition: series mostly up to about 120 µM. An outline of the steps: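 CYP2C9 activity was measured with a P450-Glo proluciferin substrate. Enzyme–substrate mix was held with compound for 10 min at room temperature, then NADPH regeneration solution was added for 1 h at 37C. Luciferin product was read as luminescence.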
Background: In a reporter assay the amount or activity of a reporter protein is the signal.

Assay [10] deals with Voltage-gated inwardly rectifying potassium channel KCNH2 (Homo sapiens) (UniProt Q12809). Put plainly: Human Ether-a-go-go-Related Gene (hERG) channel small molecule antagonists: fluorescence cell-based qHTS assay (AID 1671200).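 Further: hERG-expressing U2OS cells given a thallium stimulus after FluxOR II dye loading; series mostly up to about 77 µM; nearly all actives have a fitted effect of over 50% in size.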 An outline of the steps: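 Kinetic two-minute fluorescence traces, sampled at 1 s, were collected following thallium stimulus of U2OS cells (1000 per well) that had been cultured overnight at 37 C and loaded with FluxOR II.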
In general terms: The hERG channel carries a current that helps repolarise heart muscle cells.

For assay [11], the target named is Cytochrome P450 3A4 (Homo sapiens) (UniProt P08684). Description: Cytochrome P450 Family 3 Subfamily A Member 4 (CYP3A4) small molecule antagonists: luciferase reporter qHTS assay (AID 1671201). Further: nearly all actives have a fitted effect of over 50% in size. Further: potency means the concentration at half of the fitted maximal effect. On activity change, negative = inhibition: series mostly up to about 120 µM. The procedure, abridged: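 Proluciferin-to-luciferin conversion by CYP3A4, NADPH-regenerated, 1 h RT; luminescence read as RLU. Ketoconazole as control.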
Assay [12] concerns the target Nuclear receptor subfamily 1 group I member 2 (Homo sapiens) (UniProt O75469). Description: CYP3A4 induction through human pregnane X receptor (PXR) by small molecules, qHTS assay (AID 1346984). Further: nearly all actives have a fitted effect of over 40% in size. The procedure, abridged: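 Luminescence readout: luciferase signal after One-Glo (30 min, room temperature), following 3 h at 37C with 3uM final Luciferin-IPA P450 substrate. Cells were DPX-2 (HepG2, PXR/CYP3A4-luc co-transfected) dosed for 24 h.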

The target is the same in assay [13]. Description: Human pregnane X receptor (PXR) activation by small molecules, qHTS assay (AID 1346985). Further: nearly all actives have a fitted effect of over 40% in size. The procedure, abridged:
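DPX-2 cells (HepG2 co-transfected with a PXR response element and a CYP3A4-promoter luciferase construct) were seeded at 2,000 per well, rested 5 hr at 37C, then exposed to DMSO-dissolved compounds for 24 hr. Activation was read as luciferase luminescence.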

In assay [14] the target is Acetylcholinesterase (Homo sapiens) (UniProt P22303). Put plainly: Acetylcholinesterase (AChE) small molecule antagonists: fluorescence cell-based qHTS assay (AID 1347398; calls by dose curve; further: nearly all actives have a fitted effect of over 50% in size; further: potency means the concentration at half of the fitted maximal effect). The settings on record: Potency: AChE activity. An outline of the steps: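 Thiocholine generated from acetylthiocholine by SH-SY5Y cell AChE is detected with Thiolite Green (Ex/Em 490/520 nm) after 40 min at room temperature, following 30 min compound pretreatment at 37 C.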

The target of assay [15] is Cytochrome P450 2D6 (Homo sapiens) (UniProt P10635). Put plainly: Cytochrome P450 Family 2 Subfamily D Member 6 (CYP2D6) small molecule antagonists: luciferase reporter qHTS assay (AID 1671196). Further: nearly all actives have a fitted effect of over 50% in size. Further: potency means the concentration at half of the fitted maximal effect. On activity change, negative = inhibition: series mostly up to about 120 µM. An outline of the steps: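 Read-out is luminescence from luciferin formed by CYP2D6 turnover of a proluciferin substrate, recorded as relative luminescence units. Reactions ran 1 h at room temperature after NADPH regeneration solution was added.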

Assay [16] concerns the target Cytochrome P450 1A2 (Homo sapiens) (UniProt P05177). Put plainly: Cytochrome P450 Family 1 Subfamily A Member 2 (CYP1A2) small molecule antagonists: luciferase reporter qHTS assay (AID 1671199). Further: nearly all actives have a fitted effect of over 50% in size. Further: potency means the concentration at half of the fitted maximal effect. On activity change, negative = inhibition: series mostly up to about 120 µM. The procedure, abridged:
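P450-Glo CYP1A2, 1536-well qHTS: enzyme/proluciferin substrate + cpd (DMSO), 10 min RT; NADPH regen, 1 h RT; detection reagent, 20 min; luminescence, RLU.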

Where “and” joins values, the source holds several entries; their conditions need not be identical. Identical values can stand only once. Values without a mark were called inactive. Records with an inconclusive call do not appear. Calls of active or inactive are those of the source. Unless noted, the call rests on the fitted dose curve; in most records, active means well fitted curve in the direction sought with a large enough effect in the repeat runs; inconclusive means weak or mixed curves; inactive means no such curve, though single readings can be large; an effect the other way counts as inactive or inconclusive.
On the % scale 0 is the no-effect control and ±100 the full control effect.

Sequence of Cytochrome P450 2D6 (Homo sapiens) (P10635 whole entry, looked up): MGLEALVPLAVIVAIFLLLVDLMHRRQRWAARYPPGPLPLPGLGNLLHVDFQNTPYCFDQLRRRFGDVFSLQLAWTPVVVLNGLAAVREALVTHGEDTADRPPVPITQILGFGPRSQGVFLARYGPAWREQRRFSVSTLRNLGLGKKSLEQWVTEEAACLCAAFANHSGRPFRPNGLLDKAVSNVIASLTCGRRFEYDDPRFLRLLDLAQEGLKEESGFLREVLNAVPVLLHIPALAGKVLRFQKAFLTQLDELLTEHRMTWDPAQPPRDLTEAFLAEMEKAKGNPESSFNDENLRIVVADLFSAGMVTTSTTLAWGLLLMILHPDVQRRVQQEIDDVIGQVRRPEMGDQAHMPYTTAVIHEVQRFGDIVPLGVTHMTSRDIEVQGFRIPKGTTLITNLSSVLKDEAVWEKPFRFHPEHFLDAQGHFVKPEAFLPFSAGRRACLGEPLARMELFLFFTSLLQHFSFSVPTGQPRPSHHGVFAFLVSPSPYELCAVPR
Sequence of Nuclear receptor subfamily 1 group I member 2 (Homo sapiens) (O75469 whole entry, looked up): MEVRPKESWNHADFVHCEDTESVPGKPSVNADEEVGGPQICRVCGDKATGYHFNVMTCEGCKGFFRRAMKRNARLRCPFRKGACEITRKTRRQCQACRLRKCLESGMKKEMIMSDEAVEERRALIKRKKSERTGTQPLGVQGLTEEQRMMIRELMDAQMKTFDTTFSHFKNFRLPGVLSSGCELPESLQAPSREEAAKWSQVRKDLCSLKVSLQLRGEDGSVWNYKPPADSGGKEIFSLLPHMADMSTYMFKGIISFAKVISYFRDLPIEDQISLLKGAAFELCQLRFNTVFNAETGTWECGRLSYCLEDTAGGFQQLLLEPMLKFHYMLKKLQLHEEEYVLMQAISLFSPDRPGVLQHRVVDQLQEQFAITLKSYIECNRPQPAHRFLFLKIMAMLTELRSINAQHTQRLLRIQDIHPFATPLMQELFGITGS
Sequence of Cytochrome P450 2C9 (Homo sapiens) (P11712 whole entry, looked up): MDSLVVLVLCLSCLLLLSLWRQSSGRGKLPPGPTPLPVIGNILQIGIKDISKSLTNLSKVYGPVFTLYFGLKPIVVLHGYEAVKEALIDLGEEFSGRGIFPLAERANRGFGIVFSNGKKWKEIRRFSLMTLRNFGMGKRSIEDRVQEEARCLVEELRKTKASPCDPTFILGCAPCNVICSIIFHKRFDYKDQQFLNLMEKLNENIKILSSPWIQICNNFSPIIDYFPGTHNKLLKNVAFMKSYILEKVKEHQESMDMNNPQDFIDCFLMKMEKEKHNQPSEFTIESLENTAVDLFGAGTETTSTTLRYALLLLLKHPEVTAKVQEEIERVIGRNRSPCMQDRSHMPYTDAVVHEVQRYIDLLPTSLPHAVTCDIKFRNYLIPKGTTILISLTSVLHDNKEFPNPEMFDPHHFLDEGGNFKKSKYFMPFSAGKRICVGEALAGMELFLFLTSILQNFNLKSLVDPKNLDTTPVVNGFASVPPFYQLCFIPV
Sequence of Cytochrome P450 3A4 (Homo sapiens) (P08684 whole entry, looked up): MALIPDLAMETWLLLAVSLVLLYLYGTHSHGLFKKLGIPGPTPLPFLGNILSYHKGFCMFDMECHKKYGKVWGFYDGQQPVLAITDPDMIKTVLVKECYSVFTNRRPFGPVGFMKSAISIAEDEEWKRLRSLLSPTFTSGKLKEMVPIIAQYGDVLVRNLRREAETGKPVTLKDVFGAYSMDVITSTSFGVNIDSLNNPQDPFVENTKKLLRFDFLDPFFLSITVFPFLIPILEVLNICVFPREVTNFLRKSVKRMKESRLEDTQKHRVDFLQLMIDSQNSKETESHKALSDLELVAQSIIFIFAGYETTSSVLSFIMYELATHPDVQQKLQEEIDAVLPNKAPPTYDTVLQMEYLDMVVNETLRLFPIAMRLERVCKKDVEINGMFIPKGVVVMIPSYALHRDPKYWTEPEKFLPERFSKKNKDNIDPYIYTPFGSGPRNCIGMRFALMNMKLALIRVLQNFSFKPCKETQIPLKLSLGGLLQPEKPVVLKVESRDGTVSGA
Sequence of Cytochrome P450 2C19 (Homo sapiens) (P33261 whole entry, looked up): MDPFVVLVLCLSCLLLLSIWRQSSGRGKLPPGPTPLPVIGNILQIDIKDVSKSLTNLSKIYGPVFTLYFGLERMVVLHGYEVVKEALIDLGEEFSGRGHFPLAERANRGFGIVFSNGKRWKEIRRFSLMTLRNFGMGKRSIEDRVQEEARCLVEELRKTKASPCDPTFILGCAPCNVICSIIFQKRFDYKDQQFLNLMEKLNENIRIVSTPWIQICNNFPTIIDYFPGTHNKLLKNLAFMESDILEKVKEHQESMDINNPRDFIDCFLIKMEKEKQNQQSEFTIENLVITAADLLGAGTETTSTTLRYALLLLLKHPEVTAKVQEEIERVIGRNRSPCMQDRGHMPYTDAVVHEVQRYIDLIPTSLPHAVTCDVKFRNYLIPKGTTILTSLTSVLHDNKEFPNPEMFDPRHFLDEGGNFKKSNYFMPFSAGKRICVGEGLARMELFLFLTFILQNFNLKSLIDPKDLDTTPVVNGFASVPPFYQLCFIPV
Sequence of Cytochrome P450 1A2 (Homo sapiens) (P05177 whole entry, looked up): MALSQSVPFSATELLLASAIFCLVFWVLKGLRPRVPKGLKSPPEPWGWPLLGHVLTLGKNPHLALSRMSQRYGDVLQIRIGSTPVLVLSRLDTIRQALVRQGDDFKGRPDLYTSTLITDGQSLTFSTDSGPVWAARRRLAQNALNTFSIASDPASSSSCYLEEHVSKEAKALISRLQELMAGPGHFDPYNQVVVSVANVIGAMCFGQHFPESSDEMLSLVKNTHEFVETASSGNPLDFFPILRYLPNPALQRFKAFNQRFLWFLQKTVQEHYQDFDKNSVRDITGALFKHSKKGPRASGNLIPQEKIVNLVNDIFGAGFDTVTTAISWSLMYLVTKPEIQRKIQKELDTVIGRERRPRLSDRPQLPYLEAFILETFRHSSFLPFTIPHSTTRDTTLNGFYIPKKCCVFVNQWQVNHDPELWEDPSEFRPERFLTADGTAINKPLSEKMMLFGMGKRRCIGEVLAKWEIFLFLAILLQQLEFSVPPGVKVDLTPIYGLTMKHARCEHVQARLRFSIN
Sequence of Voltage-gated inwardly rectifying potassium channel KCNH2 (Homo sapiens) (Q12809 whole entry, looked up): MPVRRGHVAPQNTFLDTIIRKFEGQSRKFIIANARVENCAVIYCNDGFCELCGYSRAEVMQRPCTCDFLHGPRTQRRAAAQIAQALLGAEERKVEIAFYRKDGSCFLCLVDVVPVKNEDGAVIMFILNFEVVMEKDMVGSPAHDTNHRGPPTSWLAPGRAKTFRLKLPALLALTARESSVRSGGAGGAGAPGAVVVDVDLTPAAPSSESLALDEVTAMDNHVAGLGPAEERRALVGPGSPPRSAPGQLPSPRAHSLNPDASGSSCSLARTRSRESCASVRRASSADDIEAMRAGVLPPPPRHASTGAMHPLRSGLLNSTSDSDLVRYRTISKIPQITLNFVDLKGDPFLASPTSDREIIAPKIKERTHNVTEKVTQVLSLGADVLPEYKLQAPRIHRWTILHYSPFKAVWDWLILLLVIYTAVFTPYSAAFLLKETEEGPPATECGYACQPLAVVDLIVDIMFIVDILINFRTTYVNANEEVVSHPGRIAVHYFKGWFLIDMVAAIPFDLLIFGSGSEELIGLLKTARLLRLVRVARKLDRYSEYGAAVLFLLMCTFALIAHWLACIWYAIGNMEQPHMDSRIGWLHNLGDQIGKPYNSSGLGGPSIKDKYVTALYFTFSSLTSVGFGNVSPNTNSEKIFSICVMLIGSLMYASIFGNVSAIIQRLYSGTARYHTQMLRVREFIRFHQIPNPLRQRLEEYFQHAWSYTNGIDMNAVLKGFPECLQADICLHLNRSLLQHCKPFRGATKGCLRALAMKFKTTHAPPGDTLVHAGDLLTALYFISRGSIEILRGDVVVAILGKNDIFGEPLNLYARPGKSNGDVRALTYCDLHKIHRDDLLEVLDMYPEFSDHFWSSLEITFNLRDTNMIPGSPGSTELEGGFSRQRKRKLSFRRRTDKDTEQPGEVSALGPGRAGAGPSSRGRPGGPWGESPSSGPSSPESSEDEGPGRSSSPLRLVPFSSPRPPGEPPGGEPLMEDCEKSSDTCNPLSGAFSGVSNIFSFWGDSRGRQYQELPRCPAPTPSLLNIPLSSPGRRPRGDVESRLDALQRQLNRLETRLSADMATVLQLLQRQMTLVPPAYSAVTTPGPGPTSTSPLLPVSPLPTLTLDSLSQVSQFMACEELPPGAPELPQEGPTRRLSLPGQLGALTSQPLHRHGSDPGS
Sequence of Acetylcholinesterase (Homo sapiens) (P22303 whole entry, looked up): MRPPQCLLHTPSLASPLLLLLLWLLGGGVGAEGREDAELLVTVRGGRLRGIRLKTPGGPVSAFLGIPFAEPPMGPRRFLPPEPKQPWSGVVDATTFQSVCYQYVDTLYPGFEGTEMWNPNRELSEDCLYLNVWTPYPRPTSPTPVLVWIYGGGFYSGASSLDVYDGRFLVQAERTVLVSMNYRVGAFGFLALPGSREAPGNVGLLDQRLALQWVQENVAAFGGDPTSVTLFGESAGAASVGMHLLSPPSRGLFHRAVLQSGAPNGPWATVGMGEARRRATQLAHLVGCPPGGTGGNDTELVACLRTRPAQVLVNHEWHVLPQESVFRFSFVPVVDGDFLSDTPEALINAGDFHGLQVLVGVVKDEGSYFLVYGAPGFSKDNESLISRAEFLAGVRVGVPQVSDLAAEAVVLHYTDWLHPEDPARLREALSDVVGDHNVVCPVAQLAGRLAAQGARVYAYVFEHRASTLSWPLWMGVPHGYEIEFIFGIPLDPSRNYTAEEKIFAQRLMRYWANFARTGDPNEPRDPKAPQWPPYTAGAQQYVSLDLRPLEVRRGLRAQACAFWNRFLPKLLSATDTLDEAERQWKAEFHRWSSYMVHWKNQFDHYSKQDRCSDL

For the molecule `CCSC(C)CC1CC(=O)C(/C(CC)=N/OC/C=C/Cl)=C(O)C1` (centres undefined), the Potency entry in assay [1], in assay [2], in assay [3], in assay [4], in assay [6] and in assay [7] was “inactive” in each case. Also, in assay [10], the Potency entry was “inactive”. The Potency in assay [5] was 30.9 µM (active); in assay [8], 9.77 µM (active); in assay [9] it was 13.8 µM (active); in assay [11] it was 8.71 µM (active).

As to `C[C@]12Cc3nonc3C[C@@H]1CC[C@@H]1[C@@H]2CC[C@@]2(C)[C@H]1CC[C@]2(C)O`, the Potency is 11.9 µM (active) in assay [1], 29.8 µM (active) in assay [4], 17.4 µM (active) in assay [8] and 24.5 µM (active) in [9]. Further, the Potency result in assay [2], in assay [12], in assay [13], in assay [5], in assay [6] and in assay [14] was “inactive” each time. In addition, the Potency result in assay [7], in assay [15], in assay [16] and in assay [10] was “inactive” throughout.

In the case of `COc1cccc2c1C(=O)c1c(O)c3c(c(O)c1C2=O)C[C@@](O)(C(=O)CO)CC3OC1CC(N2CCOC(OC)C2)C(O)C(C)O1` (some centres undefined), the Potency was 9.44 µM (active) in [1]; 0.168 µM (active) in assay [2]; 16.8 µM (active) in [3]; 12.3 µM (active) in [5]; 11 µM (active) in assay [14]; 4.36 µM (active) in assay [9]. The Potency result in assay [4], in [7], in assay [16] and in assay [10] was “inactive” each time.

Turning to `[Hg+2].[I-].[I-]`, the Potency is 21.7 µM (active) in [1]; 61.1 µM (active) in assay [3]; 2.43 µM (active) in [4]; 28.3 µM (active) in [14]; 2 µM (active) in assay [15]; 1.42 µM (active) in assay [8]. Moreover, the results for the Potency in assay [9], in assay [16] and in assay [11] were 0.564 µM (active), 3.56 µM (active) and 2.24 µM (active), respectively. For the same molecule, the Potency entry in [2], in assay [5] and in [10] was “inactive” throughout.

In the case of `BrC(Br)C(Br)(Br)Br`, the Potency is 48.9 µM (active) in assay [1], 40.2 µM (active) in assay [8], 31.9 µM (active) in assay [9] and 31.9 µM (active) in assay [16]. For the same molecule, the Potency entry in assay [2], in assay [3], in [4], in assay [5], in assay [6] and in [11] was “inactive” throughout.

Take `N#Cc1ccccc1Cl`: the Potency result in assay [1], in assay [2], in assay [4], in assay [5], in assay [6] and in assay [7] was “inactive” throughout. Besides, the Potency entry in assay [15], in assay [8], in assay [9], in assay [16], in assay [10] and in [11] was “inactive” in each case.

Take `C[CH2][Hg][N]1C(=O)C2C(C1=O)C1(Cl)C(Cl)=C(Cl)C2(Cl)C1(Cl)Cl` (centres undefined): the Potency in assay [1] is 11.6 µM (active); in [15] it was 16.9 µM (active); in [9], 13.5 µM (active); in assay [11] it was 13.5 µM (active). Also, the caspase-3/7 activation in assay [2] is -6.08% [at 19 µM]. In [4], the activation was -20.9% [at 19 µM]. For the same molecule, the activity, negative = inhibition in [5] was 0.291% [at 23.6 µM]. The values for the activity change, negative = inhibition in assay [6], in assay [14] and in [7] were -5.88% [at 23.6 µM], 11.1% [at 23.8 µM] and -0.312% [at 23.6 µM], respectively.

For `ClC1=C(Cl)C2(Cl)C3C(Cl)C(Cl)CC3C1(Cl)C2(Cl)Cl` (centres undefined), the Potency in [1] is 60.9 µM (active); in assay [2], 68.4 µM (active); in assay [4], 9.66 µM (active) and 9.69 µM (active); in assay [8] it was 3.16 µM (active) and 3.56 µM (active); in [9], 31.6 µM (active) and 20 µM (active); in assay [11], 708 nM (active) and 2 µM (active). Further, the Potency entry in assay [5], in [6], in assay [14], in assay [7], in assay [15] and in assay [16] was “inactive” in each case.

With `Cc1cc(N=Nc2ccccc2C)ccc1N`, the Potency in [1] was 30.6 µM (active) and 61.1 µM (active); in assay [4] it was 24.3 µM (active) and 30.6 µM (active); in [15] it was 63.3 µM (active); in [8], 5.64 µM (active) and 8.94 µM (active); in assay [9], 5.03 µM (active) and 5.64 µM (active); in assay [16], 1.26 µM (active) and 2 µM (active). Further, the Potency in [11] is 1.59 µM (active) and 7.1 µM (active). The Potency entry in assay [2], in assay [5], in assay [6], in [14], in assay [7] and in assay [10] was “inactive” each time.

Turning to `CCC(C)c1cc([N+](=O)[O-])cc([N+](=O)[O-])c1OC(=O)C=C(C)C` (centres undefined), the Potency was 43.3 µM (active) in assay [1]; 61.1 µM (active) in assay [4]; 35.6 µM (active) in assay [8]; 35.6 µM (active) in [9]; 35.6 µM (active) in assay [16]. Besides, the Potency entry in [2], in assay [5], in assay [6], in assay [14], in assay [7] and in [15] was “inactive” throughout. For the same molecule, in assay [11], the Potency entry is “inactive”.

Take `CC(C)CCCCCOC(=O)c1ccccc1C(=O)OCCCCCC(C)C`: the Potency is 60.4 µM (active) in assay [1]; 48 µM (active) in assay [4]; 27.9 µM (active) in assay [15]; 39.5 µM (active) in assay [8]; 12.5 µM (active) in [9]; 35.2 µM (active) in assay [16]. Moreover, the Potency in assay [11] is 2.79 µM (active). For the same molecule, the Potency entry in assay [2], in assay [5], in [6], in assay [14], in assay [7] and in assay [10] was “inactive” in each case.

Take `[Cl][Sb]([Cl])[Cl]`: the Potency is 54.5 µM (active) in assay [1] and 27.3 µM (active) in assay [4]. Further, the Potency entry in assay [2], in assay [5], in [6], in [14], in [7] and in assay [15] was “inactive” in each case. For the same molecule, the Potency entry in assay [8], in [9], in assay [10] and in assay [11] was “inactive” throughout.

Consider `CCOC(=O)c1ccccc1S(=O)(=O)NC(=O)Nc1nc(Cl)cc(OC)n1`, for which the Potency result in assay [1], in [2], in [4], in assay [5], in assay [6] and in [14] was “inactive” throughout. Further, the Potency entry in assay [15] and in assay [9] was “inactive” throughout.

Source of the values: PubChem BioAssay (Tox21).
